From PubChem BioAssay (Tox21)
Inconclusive results are not listed. Calls of active or inactive are those of the source. Unless noted, the call rests on the fitted dose curve; in most records, active means well fitted curve in the direction sought with a large enough effect in the repeat runs; inconclusive means weak or mixed curves; inactive means no such curve, though single readings can be large; an effect the other way counts as inactive or inconclusive.

Tests used:
[1] = qHTS assay to identify small molecule antagonists of the TGF-beta/Smad signaling pathway - cell viability counter screen (AID 1346824); further: nearly all actives have a fitted effect of over 50% in size
How it was run: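 SBE-bla HEK 293T cells were plated overnight at 37 C, then given compounds in DMSO plus TGF-beta1 (added as 0.25 ng/mL solution) for 5 hr. After the bla read, CellTiter-Glo was added to the same wells and luminescence read after 30 min at room temperature.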

[2] = qHTS assay to identify small molecule agonists of the TGF-beta/Smad signaling pathway - cell viability counter screen (AID 1346829); further: top concentration of the series differs between compounds; nearly all actives have a fitted effect of over 45% in size
How it was run: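 Here the cytotoxicity of library compounds is measured in SBE-bla HEK 293T cells treated for 5 hr, using CellTiter-Glo added to wells already read for the beta-lactamase reporter.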

[3] = qHTS assay to identify small molecule agonists of the TGF-beta/Smad signaling pathway (AID 1346859; active means well fitted activation curve with a large enough effect in the signal ratio in the repeat runs, not every such curve was filed as active; the % refers to the signal ratio; further: series mostly up to about 77 µM)
How it was run: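 Reporter line: HEK 293T with stably integrated SBE-controlled beta-lactamase. Compound exposure lasts 5 hr at 37 C and 5% CO2; substrate loading follows for 2 hr at room temperature, with emission read at 460 and 530 nm.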

[4] = target: Thyrotropin-releasing hormone receptor (Homo sapiens) (UniProt P34981); assay: qHTS assay to identify small molecule antagonists of the thyrotropin-releasing hormone receptor (TRHR) signaling pathway (AID 1346877; active means well fitted inhibition curve with a large enough effect in the repeat runs, not every such curve was filed as active; further: series mostly up to about 51 µM)
How it was run: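 Overnight-plated (18 h, 37 °C) HEK293 cells expressing TRHR were dye-loaded 2 h, treated with compound, then stimulated with TRH at 1 nM final. Fluorescence intensity was captured every second for 3 min.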

[5] = Human pregnane X receptor (PXR) small molecule agonists, qHTS cell viability counter screen (AID 1346977); further: nearly all actives have a fitted effect of over 50% in size
How it was run: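 Cytotoxicity counter screen run in the same wells as the PXR luciferase assay, using PXR-Luc HepG2 cells in charcoal-stripped serum medium. Viability: CellTiter-Fluor fluorescence after 24hr compound treatment.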

[6] = Caspase-3/7 induction in HepG2 cells by small molecules, qHTS assay (AID 1346978); further: nearly all actives have a fitted effect of over 15% in size
How it was run: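 Wild-type HepG2 cells (2,000/well) were settled 5 h at 37 C, 5% CO2, then exposed to compounds in DMSO for 17 h. Caspase-3/7 activity was read by luminescence 30 min after adding Caspase-Glo 3/7 reagent at room temperature.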

[7] = Caspase-3/7 induction in CHO-K1 cells by small molecules, qHTS cell viability counter screen (AID 1346979); further: nearly all actives have a fitted effect of over 35% in size
How it was run: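 Cytotoxicity counter screen run in parallel with the caspase-3/7 assay: CHO-K1 cells, 16hr compound treatment at 37C, then CellTiter-Fluor for 1hr before fluorescence reading.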

[8] = Caspase-3/7 induction in CHO-K1 cells by small molecules, qHTS assay (AID 1346980); further: nearly all actives have a fitted effect of over 15% in size
How it was run: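 Wild-type cells were seeded at 1,500 per well and settled 5 hr at 37 C, 5% CO2, then exposed to DMSO-dissolved compounds for 17 hr. Caspase-Glo 3/7 reagent was added, and luminescence was read after 30min at room temperature.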

[9] = Caspase-3/7 induction in HepG2 cells by small molecules, qHTS cell viability counter screen (AID 1346981); further: series mostly up to about 92 µM; nearly all actives have a fitted effect of over 30% in size
How it was run: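 Treatment of HepG2 cells with DMSO-delivered compounds ran 16 hr at 37 C following a 5-hr pre-incubation of 2,000 cells/well. CellTiter-Fluor fluorescence, read after 1 hr, served as the viability measure in a qHTS format.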

[10] = target: Nuclear receptor subfamily 1 group I member 2 (Homo sapiens) (UniProt O75469); assay: Human pregnane X receptor (PXR) small molecule agonists, qHTS assay (AID 1346982); further: nearly all actives have a fitted effect of over 35% in size
How it was run: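 Stable HepG2 line reporting PXR-mediated CYP3A4 expression via luciferase. Treatment: 24 hr with compounds in DMSO at 37 C. Detection: ONE-Glo luminescence.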

[11] = target: Cytochrome P450 1A2 (Homo sapiens) (UniProt P05177); assay: Cytochrome P450 Family 1 Subfamily A Member 2 (CYP1A2) small molecule antagonists: luciferase reporter qHTS assay (AID 1671199); further: nearly all actives have a fitted effect of over 50% in size; further: potency means the concentration at half of the fitted maximal effect; on activity change, negative = inhibition: series mostly up to about 120 µM
How it was run: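 Read-out is luminescence from luciferin detection reagent (20 min) proportional to CYP1A2 activity; compounds in DMSO preincubated 10 min with enzyme and proluciferin substrate, then NADPH regeneration solution, 1 h, room temperature.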

[12] = target: Voltage-gated inwardly rectifying potassium channel KCNH2 (Homo sapiens) (UniProt Q12809); assay: Human Ether-a-go-go-Related Gene (hERG) channel small molecule antagonists: fluorescence cell-based qHTS assay (AID 1671200);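 further: hERG-expressing U2OS cells given a thallium stimulus after FluxOR II dye loading; series mostly up to about 77 µM; nearly all actives have a fitted effect of over 50% in size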
How it was run: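 Fluorescence at 540 nm emission (480 nm excitation) was recorded kinetically for 2 min at 1-second intervals once the thallium-containing stimulus reached cells previously loaded with FluxOR II dye.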

[13] = target: Cytochrome P450 3A4 (Homo sapiens) (UniProt P08684); assay: Cytochrome P450 Family 3 Subfamily A Member 4 (CYP3A4) small molecule antagonists: luciferase reporter qHTS assay (AID 1671201)
How it was run: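 qHTS, 1536-well. CYP3A4 + proluciferin substrate, cpd 10 min RT → NADPH regen 1 h RT → detection reagent 20 min → luminescence (RLU). Ketoconazole positive control.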

[14] = target: Cytochrome P450 2D6 (Homo sapiens) (UniProt P10635); assay: Cytochrome P450 Family 2 Subfamily D Member 6 (CYP2D6) small molecule antagonists: luciferase reporter qHTS assay (AID 1671196)
How it was run: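 Chemicals tested for interference with CYP2D6 activity; proluciferin substrate, NADPH regeneration, 1 h at room temperature, luminescent detection.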

[15] = target: Cytochrome P450 2C19 (Homo sapiens) (UniProt P33261); assay: Cytochrome P450 Family 2 Subfamily C Member 19 (CYP2C19) small molecule antagonists: luciferase reporter qHTS assay (AID 1671197); further: nearly all actives have a fitted effect of over 65% in size; further: potency means the concentration at half of the fitted maximal effect; on activity change, negative = inhibition: series mostly up to about 120 µM
How it was run: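 Light output is proportional to CYP2C19 activity: proluciferin substrate is converted to luciferin, then detected by a luciferin detection reagent that also stops the 1 h, 37C NADPH-driven reaction. Ketoconazole serves as positive control.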

[16] = target: Cytochrome P450 2C9 (Homo sapiens) (UniProt P11712); assay: Cytochrome P450 Family 2 Subfamily C Member 9 (CYP2C9) small molecule antagonists: luciferase reporter qHTS assay (AID 1671198); further: nearly all actives have a fitted effect of over 50% in size; further: potency means the concentration at half of the fitted maximal effect; on activity change, negative = inhibition: series mostly up to about 120 µM
How it was run: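 CYP2C9 activity was measured with a P450-Glo proluciferin substrate. Enzyme–substrate mix was held with compound for 10 min at room temperature, then NADPH regeneration solution was added for 1 h at 37C. Luciferin product was read as luminescence.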

[17] = target: Nuclear receptor subfamily 1 group I member 2 (Rattus norvegicus) (UniProt Q9R1A7); assay: Rat pregnane X receptor (rPXR) activation by small molecules, qHTS assay (AID 1346983); conditions: rPXR luciferase reporter cells, One-Glo luminescence, 24 h; max activation: hits give high values; further: nearly all actives have a fitted effect of over 20% in size
How it was run: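 Cell-based rPXR luciferase reporter assay, 2,000 cells per well, rested 5hr at 37 C before compound addition in DMSO, then 24 hr at 37 C. One-Glo reagent was added and luminescence read after 30 min at room temperature.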

[18] = target: Nuclear receptor subfamily 1 group I member 2 (Homo sapiens) (UniProt O75469); assay: CYP3A4 induction through human pregnane X receptor (PXR) by small molecules, qHTS assay (AID 1346984); further: nearly all actives have a fitted effect of over 40% in size
How it was run: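 After 24 h at 37C with compound, DPX-2 cells (HepG2, co-transfected PXR response element and CYP3A4 promoter-luciferase) got 3uM final P450-Glo Luciferin-IPA for 3 h; One-Glo luminescence followed.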

[19] = target: Nuclear receptor subfamily 1 group I member 2 (Homo sapiens) (UniProt O75469); assay: Human pregnane X receptor (PXR) activation by small molecules, qHTS assay (AID 1346985); further: nearly all actives have a fitted effect of over 40% in size
How it was run: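 DPX-2 cells (HepG2 co-transfected with a PXR response element and a CYP3A4-promoter luciferase construct) were seeded at 2,000 per well, rested 5 hr at 37C, then exposed to DMSO-dissolved compounds for 24 hr. Activation was read as luciferase luminescence.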

[20] = target: Thyrotropin-releasing hormone receptor (Homo sapiens) (UniProt P34981); assay: qHTS assay to identify small molecule agonists of the thyrotropin-releasing hormone receptor (TRHR) signaling pathway (AID 1346891; calls by dose curve;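 further: HEK293 cells expressing TRHR with calcium dye readout; series mostly up to about 58 µM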)
How it was run: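 Cells: TRHR-Hek293, seeded and incubated 18 h. Dye loading: 2 h at 37 °C. Compound added from DMSO stock by pin tool. Read-out: kinetic calcium fluorescence over 3 min.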
On the % scale 0 is the no-effect control and ±100 the full control effect.

Nuclear receptor subfamily 1 group I member 2 (Homo sapiens), sequence (O75469 whole entry, looked up): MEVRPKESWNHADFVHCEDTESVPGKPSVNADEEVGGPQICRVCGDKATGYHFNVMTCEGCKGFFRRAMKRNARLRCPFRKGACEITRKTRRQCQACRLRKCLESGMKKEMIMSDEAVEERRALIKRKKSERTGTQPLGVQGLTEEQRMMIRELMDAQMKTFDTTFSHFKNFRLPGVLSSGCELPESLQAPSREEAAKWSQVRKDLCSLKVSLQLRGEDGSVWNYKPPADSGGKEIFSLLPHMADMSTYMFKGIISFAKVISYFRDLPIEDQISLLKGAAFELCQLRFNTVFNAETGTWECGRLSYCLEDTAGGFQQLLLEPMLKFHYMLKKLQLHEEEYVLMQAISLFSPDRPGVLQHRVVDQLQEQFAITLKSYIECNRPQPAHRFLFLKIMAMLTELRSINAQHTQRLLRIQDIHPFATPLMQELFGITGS
Cytochrome P450 1A2 (Homo sapiens), sequence (P05177 whole entry, looked up): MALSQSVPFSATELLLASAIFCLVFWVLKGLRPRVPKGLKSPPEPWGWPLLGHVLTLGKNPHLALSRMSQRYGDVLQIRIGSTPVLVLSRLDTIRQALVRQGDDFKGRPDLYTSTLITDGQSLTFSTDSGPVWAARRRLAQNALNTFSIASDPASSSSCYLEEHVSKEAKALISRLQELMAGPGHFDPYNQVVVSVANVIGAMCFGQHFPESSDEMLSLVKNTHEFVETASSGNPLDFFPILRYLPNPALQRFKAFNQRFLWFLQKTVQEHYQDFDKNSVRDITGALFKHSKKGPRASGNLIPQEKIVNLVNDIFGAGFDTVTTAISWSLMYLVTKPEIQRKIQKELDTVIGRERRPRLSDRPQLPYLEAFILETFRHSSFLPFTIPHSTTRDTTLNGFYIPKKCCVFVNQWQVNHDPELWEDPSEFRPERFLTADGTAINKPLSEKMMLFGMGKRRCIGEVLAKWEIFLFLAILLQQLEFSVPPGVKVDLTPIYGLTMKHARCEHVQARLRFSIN
Cytochrome P450 3A4 (Homo sapiens), sequence (P08684 whole entry, looked up): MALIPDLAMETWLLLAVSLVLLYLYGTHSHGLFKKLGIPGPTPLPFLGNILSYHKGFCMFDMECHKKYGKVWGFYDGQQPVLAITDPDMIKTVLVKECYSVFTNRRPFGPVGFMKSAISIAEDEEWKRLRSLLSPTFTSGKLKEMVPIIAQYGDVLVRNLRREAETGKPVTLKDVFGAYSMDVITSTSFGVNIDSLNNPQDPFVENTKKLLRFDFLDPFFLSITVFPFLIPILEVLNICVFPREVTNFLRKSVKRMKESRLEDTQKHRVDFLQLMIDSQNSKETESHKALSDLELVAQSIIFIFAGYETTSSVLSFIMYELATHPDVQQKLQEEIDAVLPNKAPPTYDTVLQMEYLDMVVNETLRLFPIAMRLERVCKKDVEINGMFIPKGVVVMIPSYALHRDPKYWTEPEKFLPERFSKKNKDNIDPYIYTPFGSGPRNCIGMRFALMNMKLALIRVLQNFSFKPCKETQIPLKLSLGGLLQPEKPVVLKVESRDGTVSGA
Thyrotropin-releasing hormone receptor (Homo sapiens), sequence (P34981 whole entry, looked up): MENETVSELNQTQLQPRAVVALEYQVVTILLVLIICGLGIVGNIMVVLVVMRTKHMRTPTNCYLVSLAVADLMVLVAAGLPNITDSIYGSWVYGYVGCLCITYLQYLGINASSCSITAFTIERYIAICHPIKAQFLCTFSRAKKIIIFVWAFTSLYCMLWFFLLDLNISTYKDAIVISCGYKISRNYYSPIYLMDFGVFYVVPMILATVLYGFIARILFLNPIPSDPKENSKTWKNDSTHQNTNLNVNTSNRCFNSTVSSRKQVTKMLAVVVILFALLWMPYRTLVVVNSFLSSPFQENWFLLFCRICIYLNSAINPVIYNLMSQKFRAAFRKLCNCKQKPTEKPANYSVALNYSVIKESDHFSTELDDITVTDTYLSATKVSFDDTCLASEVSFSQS
Cytochrome P450 2C9 (Homo sapiens), sequence (P11712 whole entry, looked up): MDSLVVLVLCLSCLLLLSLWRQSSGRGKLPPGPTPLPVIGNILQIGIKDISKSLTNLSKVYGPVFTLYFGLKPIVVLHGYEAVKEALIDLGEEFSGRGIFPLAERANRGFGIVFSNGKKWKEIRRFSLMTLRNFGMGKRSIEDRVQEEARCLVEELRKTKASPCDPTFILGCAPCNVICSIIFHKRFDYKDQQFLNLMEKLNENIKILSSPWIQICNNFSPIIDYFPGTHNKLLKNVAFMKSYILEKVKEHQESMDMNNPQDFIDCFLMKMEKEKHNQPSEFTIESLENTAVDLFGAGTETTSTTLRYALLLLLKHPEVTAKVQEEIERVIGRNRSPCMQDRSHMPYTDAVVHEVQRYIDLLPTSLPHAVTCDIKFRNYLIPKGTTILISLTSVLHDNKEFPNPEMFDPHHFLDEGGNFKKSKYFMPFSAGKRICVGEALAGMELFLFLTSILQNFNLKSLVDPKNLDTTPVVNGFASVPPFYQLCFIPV
Cytochrome P450 2D6 (Homo sapiens), sequence (P10635 whole entry, looked up): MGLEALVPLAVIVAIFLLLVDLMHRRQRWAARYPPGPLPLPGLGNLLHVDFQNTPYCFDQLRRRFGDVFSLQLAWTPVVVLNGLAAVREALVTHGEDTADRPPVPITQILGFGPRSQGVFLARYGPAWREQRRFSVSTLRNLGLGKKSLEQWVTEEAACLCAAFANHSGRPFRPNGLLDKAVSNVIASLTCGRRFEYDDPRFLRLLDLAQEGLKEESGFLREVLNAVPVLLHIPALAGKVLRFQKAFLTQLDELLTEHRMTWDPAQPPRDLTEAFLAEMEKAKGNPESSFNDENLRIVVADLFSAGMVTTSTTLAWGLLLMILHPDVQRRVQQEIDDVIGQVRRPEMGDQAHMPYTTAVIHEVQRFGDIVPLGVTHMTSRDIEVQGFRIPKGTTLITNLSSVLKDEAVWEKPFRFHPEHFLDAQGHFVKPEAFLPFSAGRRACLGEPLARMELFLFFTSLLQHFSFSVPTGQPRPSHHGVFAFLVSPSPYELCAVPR
Cytochrome P450 2C19 (Homo sapiens), sequence (P33261 whole entry, looked up): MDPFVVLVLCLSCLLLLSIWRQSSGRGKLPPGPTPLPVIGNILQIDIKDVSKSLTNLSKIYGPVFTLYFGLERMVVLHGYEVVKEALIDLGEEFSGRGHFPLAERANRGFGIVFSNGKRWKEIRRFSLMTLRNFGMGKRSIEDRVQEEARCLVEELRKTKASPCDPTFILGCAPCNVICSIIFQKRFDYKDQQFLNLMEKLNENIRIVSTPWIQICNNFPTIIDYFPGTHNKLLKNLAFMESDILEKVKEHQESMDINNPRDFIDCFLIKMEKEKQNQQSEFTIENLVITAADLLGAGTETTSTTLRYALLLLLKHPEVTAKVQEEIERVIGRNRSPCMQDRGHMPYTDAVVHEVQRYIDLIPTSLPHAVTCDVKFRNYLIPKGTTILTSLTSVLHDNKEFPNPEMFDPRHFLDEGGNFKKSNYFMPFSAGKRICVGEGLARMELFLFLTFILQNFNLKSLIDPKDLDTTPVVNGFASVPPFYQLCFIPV
Voltage-gated inwardly rectifying potassium channel KCNH2 (Homo sapiens), sequence (Q12809 whole entry, looked up): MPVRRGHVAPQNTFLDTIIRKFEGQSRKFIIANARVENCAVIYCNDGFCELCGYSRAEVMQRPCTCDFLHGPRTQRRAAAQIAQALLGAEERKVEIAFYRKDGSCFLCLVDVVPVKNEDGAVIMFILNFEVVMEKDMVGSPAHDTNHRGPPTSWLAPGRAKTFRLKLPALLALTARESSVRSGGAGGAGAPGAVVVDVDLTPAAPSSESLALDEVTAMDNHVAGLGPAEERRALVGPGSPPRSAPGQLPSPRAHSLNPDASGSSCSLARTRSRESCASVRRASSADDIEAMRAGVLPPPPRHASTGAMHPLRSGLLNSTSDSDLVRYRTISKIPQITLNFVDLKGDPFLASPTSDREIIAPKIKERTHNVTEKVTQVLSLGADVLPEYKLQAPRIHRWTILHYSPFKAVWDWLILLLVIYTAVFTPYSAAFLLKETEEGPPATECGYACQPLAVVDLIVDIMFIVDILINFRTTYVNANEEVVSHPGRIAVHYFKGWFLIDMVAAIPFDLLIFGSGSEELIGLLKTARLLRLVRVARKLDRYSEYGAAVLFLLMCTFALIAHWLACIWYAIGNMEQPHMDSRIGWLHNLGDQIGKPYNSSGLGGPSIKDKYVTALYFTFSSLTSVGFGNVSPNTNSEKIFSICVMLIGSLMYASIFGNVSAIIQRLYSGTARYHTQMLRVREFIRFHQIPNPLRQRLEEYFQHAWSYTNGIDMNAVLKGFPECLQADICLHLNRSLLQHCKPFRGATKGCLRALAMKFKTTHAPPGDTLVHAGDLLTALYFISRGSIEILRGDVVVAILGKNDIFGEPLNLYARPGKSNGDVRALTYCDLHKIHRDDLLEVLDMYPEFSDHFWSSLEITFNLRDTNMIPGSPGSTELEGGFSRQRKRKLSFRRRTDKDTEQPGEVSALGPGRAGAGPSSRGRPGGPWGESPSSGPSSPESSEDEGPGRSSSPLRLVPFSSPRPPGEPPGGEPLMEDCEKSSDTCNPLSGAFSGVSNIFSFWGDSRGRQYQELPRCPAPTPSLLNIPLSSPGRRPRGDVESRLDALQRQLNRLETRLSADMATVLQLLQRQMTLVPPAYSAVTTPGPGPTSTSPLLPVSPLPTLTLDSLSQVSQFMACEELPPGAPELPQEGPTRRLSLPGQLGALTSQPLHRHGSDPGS
Nuclear receptor subfamily 1 group I member 2 (Rattus norvegicus), sequence (Q9R1A7 whole entry, looked up): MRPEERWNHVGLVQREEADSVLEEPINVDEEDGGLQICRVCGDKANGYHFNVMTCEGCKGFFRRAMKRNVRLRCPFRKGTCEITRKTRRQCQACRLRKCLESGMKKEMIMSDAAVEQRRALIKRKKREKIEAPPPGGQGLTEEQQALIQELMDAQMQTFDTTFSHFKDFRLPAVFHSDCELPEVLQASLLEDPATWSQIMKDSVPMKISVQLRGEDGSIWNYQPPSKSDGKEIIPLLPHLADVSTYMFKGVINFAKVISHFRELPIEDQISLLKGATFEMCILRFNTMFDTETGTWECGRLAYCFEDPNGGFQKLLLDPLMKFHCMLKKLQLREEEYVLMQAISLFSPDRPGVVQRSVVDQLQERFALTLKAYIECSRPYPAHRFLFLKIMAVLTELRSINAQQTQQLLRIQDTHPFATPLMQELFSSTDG

CC(=O)N1CCN(c2ccc(O)cc2)CC1
active: Potency [11] 24.5 µM
inactive: outcome [1] | outcome [2] | outcome [3] | outcome [4] | Potency [5] | outcome [6] | Potency [7] | outcome [8] | Potency [9] | Potency [10] | Potency [12] | Potency [13]

COc1cc(C=O)ccc1OC(=O)C(C)C
inactive: outcome [1] | outcome [2] | outcome [3] | outcome [4] | Potency [5] | outcome [6] | Potency [7] | outcome [8] | Potency [9] | Potency [10] | Potency [14] | Potency [12] | Potency [13]
active: Potency [15] 39.9 µM | Potency [16] 35.6 µM

BrC/C=C/CBr
inactive: viability change, negative = cytotoxic [1] 0.16% [at 15.8 µM] | activity change, negative = cytotoxicity [2] 11.2% [at 15.8 µM] | activation [3] 1.06% [at 15.8 µM] | activity, negative = inhibition [4] 0.461% [at 10.5 µM] | activity change, negative = cytotoxicity [5] 5.06% [at 19 µM] | caspase activation [6] -0.853% [at 19 µM] | activity change, negative = cytotoxicity [7] 8.86% [at 19 µM] | caspase-3/7 activation [8] 0.312% [at 19 µM] | activation [10] -6.32% [at 19 µM] | activity change, negative = inhibition [14] -5.12% [at 23.6 µM] | activity change, negative = inhibition [15] -2.14% [at 23.6 µM] | activity change, negative = inhibition [16] -9.58% [at 23.6 µM] | activity change, negative = inhibition [11] -13.1% [at 23.6 µM] | activity change, negative = inhibition [12] 3.44% [at 15.8 µM] | activity change, negative = inhibition [13] 0.976% [at 23.6 µM]

O=C(O)c1c(Cl)ccc(Cl)c1Cl
inactive: outcome [1] | outcome [2] | outcome [3] | outcome [4] | Potency [5] | outcome [6] | Potency [7] | outcome [8] | Potency [9] | Potency [10] | Potency [14] | Potency [15] | Potency [11] | Potency [12] | Potency [13]

CC(C)CCCC(C)CC=O (configuration not stated)
inactive: outcome [1] | outcome [2] | outcome [3] | outcome [4] | Potency [5] | outcome [6] | outcome [8] | Potency [9] | Potency [10] | Potency [14] | Potency [12] | Potency [13]
active: Potency [15] 79.6 µM

CN[C@@H]1[C@H](O)[C@H](NC)[C@H]2O[C@@]3(O)C(=O)C[C@@H](C)O[C@H]3O[C@@H]2[C@H]1O
inactive: outcome [1] | outcome [2] | outcome [3] | Potency [5] | outcome [6] | Potency [7] | outcome [8] | Potency [9] | Potency [10] | max activation [17] -0.189% | outcome [18] | Potency [19] | Potency [16] | Potency [12]

CCCCCCCC[Si](OCC)(OCC)OCC
inactive: outcome [1] | outcome [2] | outcome [3] | outcome [20] | Potency [5] | outcome [6] | Potency [7] | outcome [8] | Potency [10] | Potency [14] | Potency [16] | Potency [11] | Potency [12] | Potency [13]

F[Si-2](F)(F)(F)(F)F
inactive: outcome [1] | outcome [2] | outcome [3] | outcome [20] | Potency [5] | outcome [6] | Potency [7] | outcome [8] | Potency [9] | max activation [17] -2.73% | outcome [18] | Potency [19] | Potency [14] | Potency [15] | Potency [16] | Potency [11] | Potency [12] | Potency [13]
